Measured values as given in the supplement of paper PMC10849652.
Of roughly 8,800 targets only a part is listed; those with a hit were picked by preference. About 0.5% of all pairs of compound and target were hits. Values without a mark were called inactive.

Tests used:
Experiment in all cases: log2 fold change, soluble protein after heating vs DMSO (PISA); higher = thermal stabilisation; K562 lysate, 10 uM; active = over 0.2 and 3.5 SD of the protein, either way, in both replicates (recomputed)
ibrutinib = compound: C=CC(=O)N1CCC[C@@H](n2nc(-c3ccc(Oc4ccccc4)cc3)c3c(N)ncnc32)C1 [ibrutinib]
Outline: (§1)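 Quantification was by TMTpro 16plex LC-MS/MS with equalised channel sums, applied to the supernatant after 21,000xg for 90 min. Samples were crude K562 extract at 1 mg/mL protein in PBS pH 7.4 with 1 mM MgCl2, treated with 10 μM compound for 30 min, heated for 3 min across 48°C-58°C, pooled and brought to 0.5% NP-40 at 4°C. Values are log-two fold changes in thermal stability relative to solvent controls, from duplicates.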

[1] = compound: CC(=O)c1cnc2ccc(-c3cc(Cl)c(O)c(Cl)c3)nc2c1N[C@H]1CC[C@H](CN(C)C)CC1
Outline: as §1

ralimetinib = compound: CC(C)(C)Cn1c(N)nc2ccc(-c3[nH]c(C(C)(C)C)nc3-c3ccc(F)cc3)nc21 [ralimetinib]
Outline: as §1

[2] = compound: CC(C)(O)CC(=O)NCCn1ccc2ncnc(Nc3ccc(Oc4cccc(C(F)(F)F)c4)c(Cl)c3)c21
Outline: as §1

[3] = compound: CC(C)C1=C2N=C(C=C(N2N=C1)NCC3=CC=CC=C3)NCCCCCCN
Outline: as §1

[4] = compound: CC1=C(C(CC(=O)N1)C2=CC=C(C=C2)C(F)(F)F)C(=O)NC3=C(C=C4C(=C3)C=NN4)F
Outline: as §1

[5] = compound: CC1=C(C2=C(C=C1)C(=O)C3=CC=CC=C3N2CCCN)C
Outline: as §1

[6] = compound: CC1=C(C=C(C=C1)NC(=O)C2=CC(=CC=C2)C(C)(C)C#N)NC3=CC4=C(C=C3)N=CN(C4=O)C
Outline: as §1

[7] = compound: CC1=C(C=C(C=C1)NC(=O)C2=CC(=CC=C2)N(C)C)NC(=O)C3=CC=C(C=C3)O
Outline: as §1

[8] = compound: CC1=CC=C(C=C1)SC2=C3C=C(SC3=CN=C2)C(=O)N
Outline: as §1

Sequence of UniProt O60504 (O60504 whole entry, looked up): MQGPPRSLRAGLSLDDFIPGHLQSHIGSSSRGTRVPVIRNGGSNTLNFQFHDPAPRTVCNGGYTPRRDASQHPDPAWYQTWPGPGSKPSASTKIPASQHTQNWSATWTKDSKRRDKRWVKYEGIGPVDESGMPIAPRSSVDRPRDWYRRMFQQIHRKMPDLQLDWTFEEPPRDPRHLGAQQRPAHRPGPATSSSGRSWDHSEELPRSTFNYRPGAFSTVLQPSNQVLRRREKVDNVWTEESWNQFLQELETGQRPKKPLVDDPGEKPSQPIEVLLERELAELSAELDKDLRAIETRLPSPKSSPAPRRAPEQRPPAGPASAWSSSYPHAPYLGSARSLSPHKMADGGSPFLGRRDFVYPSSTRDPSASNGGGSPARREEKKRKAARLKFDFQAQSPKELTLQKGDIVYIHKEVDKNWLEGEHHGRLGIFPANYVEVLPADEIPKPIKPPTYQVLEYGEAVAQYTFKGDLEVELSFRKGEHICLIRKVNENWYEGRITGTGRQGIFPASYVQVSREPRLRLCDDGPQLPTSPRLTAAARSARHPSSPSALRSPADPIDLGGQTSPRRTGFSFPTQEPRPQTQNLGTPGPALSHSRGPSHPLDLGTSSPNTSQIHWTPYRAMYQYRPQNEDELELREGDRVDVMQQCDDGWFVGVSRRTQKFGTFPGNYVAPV
Sequence of UniProt Q6NXT6 (Q6NXT6 whole entry, looked up): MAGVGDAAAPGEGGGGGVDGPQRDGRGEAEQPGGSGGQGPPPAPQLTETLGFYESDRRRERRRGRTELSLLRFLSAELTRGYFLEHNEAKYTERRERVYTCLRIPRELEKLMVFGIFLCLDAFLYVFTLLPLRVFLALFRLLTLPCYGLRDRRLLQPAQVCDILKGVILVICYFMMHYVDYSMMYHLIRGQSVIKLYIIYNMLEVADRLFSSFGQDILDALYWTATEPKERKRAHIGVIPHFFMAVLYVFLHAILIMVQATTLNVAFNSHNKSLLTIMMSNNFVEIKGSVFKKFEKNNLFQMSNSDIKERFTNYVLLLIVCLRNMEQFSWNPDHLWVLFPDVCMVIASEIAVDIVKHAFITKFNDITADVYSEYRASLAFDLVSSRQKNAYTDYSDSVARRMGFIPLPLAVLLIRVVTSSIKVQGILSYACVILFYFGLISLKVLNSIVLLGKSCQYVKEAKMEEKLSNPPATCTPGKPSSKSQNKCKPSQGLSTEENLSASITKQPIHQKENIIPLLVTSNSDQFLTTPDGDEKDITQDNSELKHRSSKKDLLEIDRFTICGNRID
Sequence of UniProt P53814 (P53814 whole entry, looked up): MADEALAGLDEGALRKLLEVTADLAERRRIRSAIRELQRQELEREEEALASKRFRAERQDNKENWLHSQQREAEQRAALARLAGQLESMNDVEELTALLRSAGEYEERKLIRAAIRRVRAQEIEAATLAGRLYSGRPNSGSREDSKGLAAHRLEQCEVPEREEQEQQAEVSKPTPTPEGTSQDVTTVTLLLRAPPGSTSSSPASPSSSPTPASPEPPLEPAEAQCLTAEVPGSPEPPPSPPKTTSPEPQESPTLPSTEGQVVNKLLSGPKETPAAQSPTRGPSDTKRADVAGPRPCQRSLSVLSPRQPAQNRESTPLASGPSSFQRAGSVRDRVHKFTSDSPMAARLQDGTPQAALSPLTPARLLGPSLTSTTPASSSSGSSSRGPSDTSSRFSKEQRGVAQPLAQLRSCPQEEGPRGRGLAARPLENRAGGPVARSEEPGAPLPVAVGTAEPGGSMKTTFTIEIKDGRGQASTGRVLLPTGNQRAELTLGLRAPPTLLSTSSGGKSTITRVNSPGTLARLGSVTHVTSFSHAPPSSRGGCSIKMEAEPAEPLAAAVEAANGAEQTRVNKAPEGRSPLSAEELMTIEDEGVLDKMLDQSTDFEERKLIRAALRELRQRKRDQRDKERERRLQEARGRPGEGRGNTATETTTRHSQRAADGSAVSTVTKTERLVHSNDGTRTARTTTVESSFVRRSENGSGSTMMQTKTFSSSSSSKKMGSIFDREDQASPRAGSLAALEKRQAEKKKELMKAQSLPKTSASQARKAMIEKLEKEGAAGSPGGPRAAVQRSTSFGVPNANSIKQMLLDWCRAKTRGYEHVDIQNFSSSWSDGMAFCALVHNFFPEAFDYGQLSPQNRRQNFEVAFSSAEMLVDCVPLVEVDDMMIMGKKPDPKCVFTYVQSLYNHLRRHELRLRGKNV
Sequence of UniProt Q9H668 (Q9H668 whole entry, looked up): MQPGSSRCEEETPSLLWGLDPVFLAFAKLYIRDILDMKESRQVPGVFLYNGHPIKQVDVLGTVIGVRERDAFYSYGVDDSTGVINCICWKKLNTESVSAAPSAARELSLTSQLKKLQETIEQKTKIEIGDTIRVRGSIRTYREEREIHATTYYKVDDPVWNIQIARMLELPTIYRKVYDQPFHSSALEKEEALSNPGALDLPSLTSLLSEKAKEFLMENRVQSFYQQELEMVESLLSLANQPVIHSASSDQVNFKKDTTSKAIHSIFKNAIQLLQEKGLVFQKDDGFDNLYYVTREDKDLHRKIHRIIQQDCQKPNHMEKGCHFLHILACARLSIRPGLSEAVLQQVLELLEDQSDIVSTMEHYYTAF
Sequence of UniProt B2RUZ4 (B2RUZ4 whole entry, looked up): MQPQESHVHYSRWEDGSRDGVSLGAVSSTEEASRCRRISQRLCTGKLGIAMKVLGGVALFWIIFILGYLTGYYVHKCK
Sequence of UniProt P10124 (P10124 whole entry, looked up): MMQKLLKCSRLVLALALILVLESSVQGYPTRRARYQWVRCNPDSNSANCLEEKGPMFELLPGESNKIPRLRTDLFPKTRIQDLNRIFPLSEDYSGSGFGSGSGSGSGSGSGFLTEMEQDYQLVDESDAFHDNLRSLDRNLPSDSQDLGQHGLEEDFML
Sequence of UniProt Q6NXT4 (Q6NXT4 whole entry, looked up): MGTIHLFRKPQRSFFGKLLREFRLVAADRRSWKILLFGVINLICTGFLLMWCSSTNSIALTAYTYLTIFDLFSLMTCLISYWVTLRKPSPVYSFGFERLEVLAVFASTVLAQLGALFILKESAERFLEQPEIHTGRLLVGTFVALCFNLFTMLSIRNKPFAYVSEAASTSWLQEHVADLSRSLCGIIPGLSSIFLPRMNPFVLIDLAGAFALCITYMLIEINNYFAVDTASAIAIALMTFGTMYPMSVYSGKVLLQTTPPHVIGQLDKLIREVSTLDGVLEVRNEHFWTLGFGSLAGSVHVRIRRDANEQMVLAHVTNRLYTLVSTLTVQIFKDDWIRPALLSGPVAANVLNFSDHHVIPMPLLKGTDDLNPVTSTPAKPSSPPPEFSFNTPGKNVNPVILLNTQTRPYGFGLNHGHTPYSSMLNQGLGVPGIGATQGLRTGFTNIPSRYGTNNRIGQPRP
Sequence of UniProt Q92540 (Q92540 whole entry, looked up): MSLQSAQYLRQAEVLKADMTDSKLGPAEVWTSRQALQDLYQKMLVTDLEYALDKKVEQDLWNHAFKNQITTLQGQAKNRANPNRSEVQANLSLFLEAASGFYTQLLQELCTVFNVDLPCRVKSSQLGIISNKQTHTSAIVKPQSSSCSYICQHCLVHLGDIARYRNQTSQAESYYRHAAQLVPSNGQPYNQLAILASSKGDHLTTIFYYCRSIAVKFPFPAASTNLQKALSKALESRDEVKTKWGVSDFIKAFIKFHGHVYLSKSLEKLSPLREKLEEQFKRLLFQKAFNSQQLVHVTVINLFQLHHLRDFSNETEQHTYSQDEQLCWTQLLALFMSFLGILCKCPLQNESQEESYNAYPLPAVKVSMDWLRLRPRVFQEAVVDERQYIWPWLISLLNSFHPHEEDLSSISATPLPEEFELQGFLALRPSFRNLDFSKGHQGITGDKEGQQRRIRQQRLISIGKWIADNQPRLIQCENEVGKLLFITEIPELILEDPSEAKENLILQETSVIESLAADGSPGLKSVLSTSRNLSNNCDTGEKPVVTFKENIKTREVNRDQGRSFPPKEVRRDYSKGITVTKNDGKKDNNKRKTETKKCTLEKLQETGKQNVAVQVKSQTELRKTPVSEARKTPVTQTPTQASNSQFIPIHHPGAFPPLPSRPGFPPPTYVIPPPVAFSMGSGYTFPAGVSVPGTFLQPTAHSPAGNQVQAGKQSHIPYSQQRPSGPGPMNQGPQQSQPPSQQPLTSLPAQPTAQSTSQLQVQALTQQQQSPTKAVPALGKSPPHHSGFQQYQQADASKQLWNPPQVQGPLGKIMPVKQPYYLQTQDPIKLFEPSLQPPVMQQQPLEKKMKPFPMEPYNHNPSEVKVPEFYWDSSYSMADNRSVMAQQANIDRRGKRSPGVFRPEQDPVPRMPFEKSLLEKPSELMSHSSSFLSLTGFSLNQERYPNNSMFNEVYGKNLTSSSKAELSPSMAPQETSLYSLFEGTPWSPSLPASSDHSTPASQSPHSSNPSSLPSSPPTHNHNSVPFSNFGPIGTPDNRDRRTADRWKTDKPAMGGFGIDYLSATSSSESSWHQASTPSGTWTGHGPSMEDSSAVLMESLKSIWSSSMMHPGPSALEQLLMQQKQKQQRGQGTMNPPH
Sequence of UniProt P41440 (P41440 whole entry, looked up): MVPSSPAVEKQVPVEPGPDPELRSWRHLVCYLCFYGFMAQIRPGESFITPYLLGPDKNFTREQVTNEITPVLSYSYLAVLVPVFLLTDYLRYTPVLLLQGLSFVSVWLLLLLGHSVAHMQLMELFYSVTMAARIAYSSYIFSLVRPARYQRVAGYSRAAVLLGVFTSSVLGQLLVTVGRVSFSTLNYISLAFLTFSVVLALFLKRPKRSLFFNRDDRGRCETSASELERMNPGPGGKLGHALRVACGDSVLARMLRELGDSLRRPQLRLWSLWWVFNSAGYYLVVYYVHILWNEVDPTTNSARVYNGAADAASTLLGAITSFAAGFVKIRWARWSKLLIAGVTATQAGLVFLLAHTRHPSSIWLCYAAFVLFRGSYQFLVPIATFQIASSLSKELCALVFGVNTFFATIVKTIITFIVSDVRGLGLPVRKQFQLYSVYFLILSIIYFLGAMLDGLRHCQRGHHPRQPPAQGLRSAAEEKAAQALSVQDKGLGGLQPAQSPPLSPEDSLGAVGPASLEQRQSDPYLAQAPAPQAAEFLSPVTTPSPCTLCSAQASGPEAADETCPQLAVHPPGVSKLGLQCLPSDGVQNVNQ

| Target | log2 fold change (ibrutinib) | log2 fold change [1] | log2 fold change (ralimetinib) | log2 fold change [2] | log2 fold change [3] | log2 fold change [4] | log2 fold change [5] | log2 fold change [6] | log2 fold change [7] | log2 fold change [8] |
| --- | --- | --- | --- | --- | --- | --- | --- | --- | --- | --- |
| TAPT1 (UniProt Q6NXT6) | 0.071 | 0.012 | -0.029 | -0.07 | 0.004 | -0.019 | -0.014 | 0.09 | -0.004 | -0.027 |
| TANK (UniProt Q92844) | 0.042 | 0.086 | -0.049 | -0.003 | 0.044 | 0.061 | 0.018 | 0 | 0.054 | 0.002 |
| SH3BP5L (UniProt Q7L8J4) | 0.007 | 0.013 | -0.024 | -0.035 | 0.032 | 0.009 | -0.02 | 0.021 | -0.017 | -0.045 |
| SFR1 isoform 2 (UniProt Q86XK3) | 0.023 | -0.006 | 0.003 | -0.012 | -0.005 | -0.006 | 0.041 | 0.026 | 0.06 | 0.016 |
| SSBP3 (UniProt Q9BWW4) | 0.435 (active) | -0.024 | 0 | -0.038 | -0.02 | -0.021 | -0.018 | -0.018 | 0 | 0.054 |
| SYK (UniProt P43405) | -0.09 | -0.041 | -0.025 | -0.103 | 0.051 | -0.055 | -0.114 | -0.001 | 0.027 | -0.065 |
| SKA2 (UniProt Q8WVK7) | 0.037 | 0.004 | 0.016 | -0.003 | 0.014 | -0.004 | 0.032 | -0.099 | -0.011 | -0.03 |
| SMIM1 (UniProt B2RUZ4) | 0.018 | 0.005 | 0.054 | 0.036 | 0.081 | -0.132 | – | -0.042 | -0.021 | 0.058 |
| SORBS3 (UniProt O60504) | -0.005 | 0.067 | 0.099 | -0.113 | -0.035 | – | -0.158 | 0.046 | -0.05 | -0.114 |
| SH3BP2 isoform 4 (UniProt P78314) | 0.096 | -0.084 | 0.07 | 0.137 | -0.004 | – | -0.297 | 0.03 | -0.126 | 0.073 |
| SHCBP1 (UniProt Q8NEM2) | -0.04 | 0.023 | 0.026 | 0.031 | 0.012 | 0.009 | 0.002 | -0.008 | 0.056 | -0.041 |
| SLC25A44 (UniProt Q96H78) | -0.006 | 0.002 | 0.065 | -0.322 | -0.031 | – | -0.017 | 0.038 | -0.118 | 0.002 |
| SOX5 (UniProt P35711) | -0.064 | 0.14 | -0.049 | 0.02 | 0.091 | – | 0.053 | 0.036 | 0.088 | -0.105 |
| SSB (UniProt E7ERC4) | 0.14 | -0.087 | -0.009 | -0.075 | -0.046 | 0.062 | 0.014 | 0.239 | 0.093 | -0.013 |
| STN1 (UniProt Q9H668) | 0.133 | -0.187 | 0.151 | -0.071 | -0.056 | 0.106 | – | -0.016 | 0.051 | 0.035 |
| SMG1 (UniProt Q96Q15) | 0.041 | 0.017 | 0.044 | -0.019 | -0.003 | 0.005 | 0.027 | 0.023 | 0.017 | 0.007 |
| SSU72 (UniProt Q9NP77) | 0.075 | 0.031 | 0.026 | -0.002 | 0.038 | -0.018 | 0.025 | 0.001 | 0.015 | 0.03 |
| SNRPF (UniProt P62306) | -0.027 | -0.013 | -0.024 | -0.072 | -0.004 | 0.015 | -0.137 | 0.018 | 0.028 | -0.082 |
| SRRT (UniProt Q9BXP5) | 0.013 | 0 | 0.026 | 0.006 | -0.01 | -0.024 | -0.012 | -0.008 | 0.043 | -0.001 |
| SLC30A6 isoform 2 (UniProt Q6NXT4) | 0.052 | -0.019 | -0.013 | -0.016 | -0.023 | 0.047 | – | -0.022 | 0.053 | 0.011 |
| SMTN isoform 6 (UniProt P53814) | -0.03 | -0.072 | -0.02 | -0.004 | -0.009 | 0.074 | -0.013 | 0.054 | 0.05 | 0.135 |
| STARD3 isoform 3 (UniProt Q14849) | 0.039 | 0.044 | -0.074 | -0.018 | 0.011 | 0.033 | -0.072 | 0.073 | 0.021 | 0.028 |
| SZT2 (UniProt Q5T011) | -0.225 | -0.102 | 0.14 | -0.07 | -0.135 | 0.076 | 0.126 | – | -0.134 | 0.105 |
| SRGN (UniProt P10124) | 0.109 | 0.084 | 0.001 | -0.159 | -0.018 | – | -0.079 | 0.104 | -0.064 | -0.064 |
| SRPK1 (UniProt Q96SB4) | 0.031 | 0.008 | -0.004 | -0.001 | -0.005 | -0.004 | -0.018 | 0.006 | -0.029 | 0.011 |
| SLC27A2 (UniProt O14975) | 0.243 | -0.024 | -0.013 | 0.245 | 0.11 | -0.041 | -0.035 | 0.069 | -0.089 | 0.031 |
| SMG7 (UniProt Q92540) | 0.019 | 0.041 | -0.036 | -0.13 | 0.066 | -0.02 | -0.01 | -0.281 | 0.047 | 0.03 |
| SLC25A17 (UniProt O43808) | -0.007 | -0.043 | 0.047 | -0.019 | 0.037 | 0.001 | 0.029 | 0.03 | -0.01 | 0.044 |
| SPNS1 (UniProt Q9H2V7) | 0.02 | -0.001 | 0.005 | -0.009 | 0.007 | -0.009 | -0.007 | 0.047 | -0.029 | 0.012 |
| SLC19A1 (UniProt P41440) | 0.049 | 0.013 | -0.004 | -0.054 | -0.019 | 0.019 | -0.044 | 0.009 | 0.004 | -0.003 |
